This test concerns HL-60(TB) leukemia. Nature of the test: NCI-60 one-dose screen, 48 h (100 = growth as untreated, 0 = no growth, -100 = all killed). To be noted: 10 µM unless noted.

This passage reports growth results from PubChem BioAssay (NCI).

The panel holds about 83,000 compounds, 20% with a hit somewhere; the sample as a whole holds those more often.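 Assay: single dose, 48 h. Readout: percent growth (0 = no net growth; negative = cell death). Active: <10.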 A number with no mark means an inactive call. Calls of active or inactive are those of the source.

In the case of `COc1cc(C(=O)c2cc(C)c3[nH]c4ccc(C)cc4c3c2C)cc(OC)c1OC`, the growth is -2.6% (active).
The same measure for `O=c1c2cc(F)cc(Cl)c2sc2c(Cl)nc3ccccc3c12`: 115%; for `c1ccc(Nc2ccccn2)nc1`: 101%.
In the case of `CCCCOCCOCCOCc1cc2c(cc1Br)OCO2` it was 108%; in that of `O=[N+]([O-])c1ccc(/C=C/C2(CCl)OCCO2)cc1`, 76.2%.
As for `CCCCCCCCC/C(=N\NC(=O)c1ccncc1)c1ccc(O)c(O)c1O`, the growth is 0.166% (active).
In the case of `COc1cc(OC)cc(C(=O)Nc2cc(-c3cccnc3)nc(NCCCN3CCOCC3)n2)c1` it was 86.5%.
The same measure for `CCCCCCCCCCCCCCCCCc1nccn1CCO`: 64.4%; for `CCOC(=O)c1sc(NC(=O)COc2ccc(/C=C3\Cc4ccc(Cl)cc4C3=O)cc2)nc1C`: 98%.
For `COc1ccc(/C=C2\CN(Cc3cn(CCCNc4ccnc5cc(Cl)ccc45)nn3)C/C(=C\c3ccc(OC)cc3)C2=O)cc1`, the growth was 53.1%.
In the case of `N=C(N)c1ccc(-c2ccc(-c3ccc4ccccc4c3)s2)cc1`, the growth is 86.7%.
In the case of `CCN1CCN(C(=O)[C@]23CC[C@@H](C)[C@H](C)[C@@H]2C2=CC[C@@H]4[C@@]5(C)C/C(=C/c6cccnc6)C(=O)C(C)(C)[C@@H]5CC[C@@]4(C)[C@]2(C)CC3)CC1`, the growth is -38.2% (active).
Take `O=[N+]([O-])c1ccc(-c2nc(-c3ccccc3)c(-c3ccccc3)n2-c2ccccc2)cc1`: the growth was -16.4% (active).
For the compound `O=C(NC1CCN(Cc2ccccc2)CC1)c1cc(-c2cccnc2)nc2ccc(Cl)cc12`, the growth was 73.9%.
The same measure for `CC1(C)CN(c2cnc(C(=O)Nc3cc(F)cc4cccnc34)cn2)CCN1`: 11.7%.
In the case of `CCc1cccc(Sc2cc(C(=O)N3Cc4ccc(OCCN(C)C)cc4C3)ccc2O)c1`, the growth is 50.3%.
In the case of `NCCNc1ccc([N+](=O)[O-])cc1` it was 91.9%.
The same measure for `O=C(Nc1ccccc1OC(=O)c1ccccc1)c1ccccc1`: 0.315% (active); for `NCCNc1nc(-c2ccccc2)nc2nc(-c3ccccc3)oc12`: 97.9%; for `CSc1nc2[nH]ncc2c(=O)[nH]1`: 114%.
The same measure for `Nc1ccc(N=Nc2ccc(S(=O)(=O)O)cc2)c2ccccc12`: 62.8%; for `CCCCC#Cc1c(I)n(C)c(=O)[nH]c1=O`: -10.8% (active).
With `C[C@H]1C(=O)N2c3ccccc3[C@@]3(O)C[C@@H](n4cnc5ccccc5c4=O)C(=O)N1[C@@H]23`, the growth was 64.6%.
The same measure for `CC(=Nc1ccccc1)C1=C(O)C(Cc2ccc(F)cc2)NC1=O` (stereo not drawn): -12.3% (active); for `COC(=O)c1c(C)nc(Nc2nc3ccccc3s2)nc1-c1ccc(Cl)cc1Cl`: 96.3%; for `O=c1nc(NO)[nH]c(=O)n1Cc1ccc(F)cc1`: 103%.
The same measure for `Cc1scc2c1N(C(=O)CN1CCN(C)CC1)c1ccccc1NC2=O`: 121%.
The same measure for `CCN(CC)CCCC(C)Nc1cnc(C(=O)Nc2cc(C)cc3cccnc23)cn1` (stereo not drawn): 76.8%.
Take `COc1ccc(Nc2ncccc2C(=O)NCc2cn(Cc3cc(OC)cc(OC)c3)nn2)cc1`: the growth was 91.6%.
In the case of `O=C(/C=C/c1ccccc1)c1cccc2ccccc12` it was 33.7%.
The same measure for `O=C(NCCCN1CCCCC1)c1ccc(-c2nc3ccc4[nH]ncc4c3c3c2CCCC3)cc1`: 93.4%.
Regarding `O=C1C(=O)c2cc([N+](=O)[O-])ccc2-c2ccccc21`, the growth was -30% (active).
As to `NC(=O)c1ccc(-c2cccc3c(=O)nc(N4CCOCC4)oc23)cc1`, the growth was 97.5%.
